Assay results reported in ChEMBL document CHEMBL3988442, “University of Dundee, Small-Polar-MMV Screening Library” (2021).
Screen size: about 85,000 compounds; about 440 (0.52%) showed an effect of 50% or more. The list comes from a sample in which strong results are over-represented; it also holds similar structures and randomly drawn compounds.

Test: In vitro enzyme assay to detect hydrolysis of chlorophenol red-beta-D-[…] directly proportional to the number of Toxoplasma stably expressing beta-galactosidase
Format: functional, organism-based, Toxoplasma gondii
Parameters: scale not given: in the data most compounds retested in dose-response had high values

Row | Compound | Percent Effect (50 µM) | Percent Effect (10 µM)
1 | NCCNc1nc2ccccc2s1 | 19.92% | 
2 | COc1ccc(-c2cc(CNc3ncnc4c3CCNCC4)no2)cc1 |  | 5.898%
3 | O=C(NCCCn1cccn1)N1CCSCC1 | 12.95% | 
4 | Cc1cc(C(=O)Nc2cnn(CC(F)(F)F)c2)nc(N(C)C)n1 |  | 54.34%
5 | CCc1nc2ccccc2c(=O)n1CC1(O)CCN(C(=O)C2CC2)CC1.Cl |  | 0.3648%
6 | NC(=O)[C@@H]1Cc2ccccc2CO1 | 9.404% | 
7 | COCc1nc(C2CCN(S(C)(=O)=O)C2)no1 (stereo not drawn) | -61% | 
8 | CCOC(=O)NCCC(=O)N1CCCCCC1 | 12.12% | 
9 | CC(C)(C(=O)N1CCOCC1)c1ccccc1 | -4.463% | 
10 | CC1C(=O)NCCN1C(=O)c1cc(-c2ccco2)on1 (stereo not drawn) | 0.5841% | 
11 | CCn1nc(C)c2nc(C)nc(NCCc3ccc(C)cc3)c21 |  | 34%
12 | Cc1ccc(C(=O)Nc2c(C(=O)N(C)C)nn(C)c2C)cc1C |  | 61.35%
13 | COC1CCN(CC(=O)Nc2ccc(C(N)=O)cc2)C1 (stereo not drawn) | -13.26% | 
14 | CCOC(=O)C1(Cc2ccccc2-c2ccccc2OC)CCNCC1.Cl |  | 44.64%
15 | O=C([C@@H]1CCCN1)N1CCCC1c1cccnc1 (stereo partly drawn) | -9.249% | 
16 | CN(C)c1ccc(NC(=O)CCc2cccnc2)cn1 | -6.854% | 
17 | Cc1cc(C)n(C2=NC(NCCC(C)C)c3c(sc4c3CCCC4)N2)n1 (stereo not drawn) |  | -32.33%
18 | COc1c(CNC2CCOc3c(Cl)cccc32)c(C(C)C)nn1C (stereo not drawn) |  | 50.26%
19 | CNC(=O)Cc1cccs1 | 0.3815% | 

Row | Compound | Percent Effect (50 µM) | Percent Effect (10 µM)
20 | Cc1ccc(C(=O)Nc2cc(C(C)C)n[nH]2)cn1 |  | -1.588%
21 | Cc1c(NC(=O)c2ccc(Br)cc2)c(C(=O)N(C)C)nn1C |  | 46.94%
22 | CCNc1ncc(C(=O)N2CCCCC2)s1 | 3.681% | 
23 | NCC(c1ccccc1)N1CCc2sccc2C1 (stereo not drawn) |  | -0.2514%
24 | Cc1cc(C)n(-c2nc(NCCCO)c3c4c(sc3n2)CCCC4)n1 |  | 81.16%
25 | CCn1nc2c(cc1=O)CN(c1ncnc3ccsc13)CC2 |  | 76.59%
26 | COc1ccc(CNC(=O)CC2CCNC2)c(OC)c1 (stereo not drawn) | -8.79% | 
27 | NC(=O)CN1CCn2cccc2C1c1ccccc1 (stereo not drawn) | -16.03% | 
28 | CCc1nc(C2CCCN2CC(=O)Nc2nncs2)no1 (stereo not drawn) |  | 2.118%
29 | N#Cc1ccc(NCc2cccc(OCC3CCCO3)c2)nc1 (stereo not drawn) |  | -17.65%
30 | c1nc(CCNc2nc(C3CC3)nc3c2CCNCC3)c[nH]1 |  | 13.19%
31 | COc1ccc(C2NC(=O)c3cccnc3N2)cc1F (stereo not drawn) | 6.983% | 
32 | O=C(NCCc1ccccn1)Nc1cn[nH]c1 | -7.115% | 
33 | CCNc1ncc2c(n1)CN(c1ccc(C)c(C)c1)C2=O |  | 51.11%
34 | OCCNc1nccc(-c2c[nH]nc2-c2ccncc2)n1 |  | -1.451%
35 | Cc1cncc(C(N)=O)c1 | 97.16% | 
36 | Cc1cc(=O)cc(C(=O)NCCCc2ccncc2)o1 | 15.6% | 
37 | O=C1CCCCN1Cn1cnc2c(Br)cccc2c1=O | -5.958% | 
38 | CC(N)(CO)c1ccc(Br)cc1 (stereo not drawn) | 5.046% | 
